Screens from PubChem.
Only some compounds are listed: those with a hit (about 1.4% of all), similar ones and a draw of the others.
3CLpro inhibitor = SARS-CoV 3CLpro protease inhibition; 290,000 compounds, 0.14% hits; recombinant SARS-CoV 3CLpro, quenched FRET peptide cleavage; inhibition, % at 6 µM; P0C6X7; in the data active = inhibition above about 12%
RecA splice inh = inhibitors of M. tuberculosis RecA intein splicing; cell-free RecA intein splicing, fluorescence; inhibition, % (no concentration beside the values); 290,000 compounds, 0.75% hits; AID 2221; in the data active = inhibition above about 30%
Target sequence (P9WHJ3 whole entry, looked up, canonical isoform): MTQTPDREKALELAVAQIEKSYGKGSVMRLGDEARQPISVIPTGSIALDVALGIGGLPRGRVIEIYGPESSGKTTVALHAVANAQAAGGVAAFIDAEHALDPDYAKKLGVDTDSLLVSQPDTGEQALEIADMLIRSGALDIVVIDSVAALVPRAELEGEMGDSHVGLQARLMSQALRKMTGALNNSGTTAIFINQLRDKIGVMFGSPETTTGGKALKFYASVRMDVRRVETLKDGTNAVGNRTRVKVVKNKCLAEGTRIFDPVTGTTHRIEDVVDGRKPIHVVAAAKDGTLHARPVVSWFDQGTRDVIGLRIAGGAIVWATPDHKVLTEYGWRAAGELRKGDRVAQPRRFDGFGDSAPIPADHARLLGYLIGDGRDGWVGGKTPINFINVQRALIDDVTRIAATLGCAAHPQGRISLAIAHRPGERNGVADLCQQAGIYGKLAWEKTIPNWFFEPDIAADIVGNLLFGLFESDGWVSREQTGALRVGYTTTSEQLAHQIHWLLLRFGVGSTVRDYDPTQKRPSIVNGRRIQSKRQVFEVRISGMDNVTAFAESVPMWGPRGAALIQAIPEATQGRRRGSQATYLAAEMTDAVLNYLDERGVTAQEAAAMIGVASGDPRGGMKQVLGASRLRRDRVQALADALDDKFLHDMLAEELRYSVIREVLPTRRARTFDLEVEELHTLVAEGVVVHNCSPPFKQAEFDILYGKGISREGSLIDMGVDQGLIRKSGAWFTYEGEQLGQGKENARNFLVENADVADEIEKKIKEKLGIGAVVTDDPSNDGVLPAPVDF
PrPC surface inh = reduces human prion protein on the cell surface; cell surface PrPC, TR-FRET read-out; inhibition, % at 13.8 µM; 370,000 compounds, 0.43% hits; in the data active = inhibition above about 24%
Mtb hypoxia inh = reduces hypoxia-regulated biosensor signal in M. tuberculosis; M. tuberculosis hypoxia-regulated fluorescent reporter, fluorescence; fluorescence inhibition, % (no concentration beside the values); 300,000 compounds, 0.1% hits; AID 1159583; in the data active = fluorescence inhibition mostly above about 23%, no sharp cut-off; inactive = mostly below about 17%
PrP UTR inh = suppresses PrP 5' UTR mRNA reporter expression | inhibition, % (test concentration not listed) | 340,000 compounds, 0.35% hits | cell-based PrP 5' UTR mRNA reporter, plate reader | AID 488862; in the data active = inhibition above about 52%
BJeLR viability = BJeLR cell viability loss; BJeLR (HRASV12) viability, CellTiter-Glo ATP luminescence, 48 h; inhibition, % (test concentration not listed); 300,000 compounds, 0.17% hits; in the data active = inhibition above about 50%
Hits are given with their value; 0 = inactive; - = no result given.

SMILES	3CLpro inhibitor	RecA splice inh	PrPC surface inh	Mtb hypoxia inh	PrP UTR inh	BJeLR viability
N=C1/C(=C\c2ccc(OC(=O)c3ccc(F)cc3)cc2)C(=O)N=C2SC(N3CCOCC3)=NN12	0	39	0	0	0	0
COc1ccccc1/C=C/C1(C(=O)NC2CCCC2)CC(=O)N1c1ccc(C)cc1 (stereo not given)	0	34	0	0	0	0
COc1ccc2c(COC(=O)c3cccc(S(=O)(=O)NCC(C)C)c3)cc(=O)oc2c1	0	0	0	0	0	0
CC(C)CC(NC(=O)CCl)c1ccccc1 (stereo not given)	0	44	0	0	0	0
COC(=O)c1ccccc1Sc1ncnc2onc(C)c12	0	46	0	0	0	0
O=C(NCCCn1ccnc1)c1ccc(N2CCCCCC2)c([N+](=O)[O-])c1	0	0	0	0	0	71
O=S(=O)(CCSc1ccccn1)c1nc2ccccc2s1	0	40	0	0	0	0
CN1C(=O)C2C(C3CC3)N3C(=O)CN(Cc4ccc(-c5ccccc5)cc4)C(=O)[C@@]3(C)C2C1=O (stereo not given in full)	-	-	-	0	-	-
COC(=O)C1=C(c2cc3ccccc3s2)CC2CCC1N2C(=O)NCCNC(C)=O (stereo not given)	-	-	-	0	-	-
Cc1nc2ccccc2cc1C(=O)NN=Cc1cccc([N+](=O)[O-])c1	-	-	-	0	-	-
CCOc1cc(/C=C2/C(=N)N3C(=NC2=O)SN=C3S(=O)(=O)C(C)C)ccc1OC(=O)c1ccco1	0	32	0	0	0	0
Cc1ccccc1NC(=O)CSc1ccc(-c2ccccn2)nn1	0	0	0	39	0	0
COc1cccc(N=Nc2ccc(O)c3ncccc23)c1	0	0	0	-	0	66
CCOC(=O)C1=C(Cc2ccc(C)cc2)C(=O)c2ccccc2C1=O	0	61	0	-	-	0
NCCCCC(NC(=O)C1CCNCC1)c1nnc(C(N)Cc2ccc(O)cc2)o1 (stereo not given)	-	-	-	0	-	-
COc1cc(C(c2c(C)[nH]n(-c3ccccc3)c2=O)c2c(C)[nH]n(-c3ccccc3)c2=O)cc(OC)c1OC	0	98	0	0	0	0
C=CCOc1ccc(/C=C2\C(=N)N3N=C(S(=O)(=O)CC)SC3=NC2=O)cc1OC	0	0	0	48	0	0
CC1CN(S(=O)(=O)c2ccc(C(=O)NCCCn3ccnc3)cc2)CC(C)O1 (stereo not given)	0	0	0	0	0	71
CS(=O)(=O)C1=NN2C(=N)/C(=C\c3ccc(OC(=O)c4ccco4)cc3)C(=O)N=C2S1	0	37	0	0	0	0
COc1ccc(N2C(=O)/C(=C\c3ccco3)N=C2SCC(=O)NC(C)(C)C)cc1Cl	0	38	0	0	0	0
CCN(C(=O)c1cc2cc(OC)ccc2oc1=O)c1cccc(C)c1	0	0	0	0	0	0
COc1ccc(N2C(=O)C(Cl)=C(NCc3ccccc3)C2=O)cc1	0	36	0	-	0	0
c1ccc(NC(c2ccccc2)c2ccncc2)cc1 (stereo not given)	0	0	0	0	0	0
O=C(NC1=C(Nc2ccc(F)cc2)C(=O)c2ccccc2C1=O)c1ccc(Cl)cc1	0	59	0	0	0	0
CC(C)(C)OC(=O)N1CCN(C(=O)c2[nH]cnc2C(=O)NC(Cc2ccccc2)C(=O)OCc2ccccc2)CC1 (stereo not given)	-	-	-	0	-	-
SMILES	3CLpro inhibitor	RecA splice inh	PrPC surface inh	Mtb hypoxia inh	PrP UTR inh	BJeLR viability
CON=C/C=C1/N(C)c2ccccc2C1(C)C	-	-	-	0	-	-
O=C(N/N=C/c1c(O)n(Cc2ccc(F)cc2)c(=O)[nH]c1=O)c1ccccc1O	0	32	0	0	0	0
COC(CC(O)CC(=O)C(C)OCc1ccccc1)OC (stereo not given)	-	-	-	0	-	-
CC(=O)Nc1ccc(S(=O)(=O)NCCOc2ccc(Cl)cc2C)cc1	0	0	0	0	0	0
Nc1ncnc2c1cnn2-c1ccccc1	0	0	0	0	0	0
CCOC1=C/C(=C/c2c(N)n3oc(C)cc3nc2=O)C=CC1=O	0	38	-	0	-	-
CC(C)CS(=O)(=O)C1=NN2C(=N)/C(=C\c3ccc(OC(=O)c4ccco4)cc3)C(=O)N=C2S1	0	40	0	-	0	0
NC1=NCC(Cc2ccc(O)cc2)N1CCC12CC3CC(CC(C3)C1)C2 (stereo not given)	-	-	-	0	-	-
C=CCSc1nsc(NC(=O)Nc2ccc(F)cc2)n1	0	0	37	-	0	0
